Data on eight molecules can be found in PubChem BioAssay (Tox21).

Unmarked numbers belong to inactive results. Records with an inconclusive call do not appear. The source made the active and inactive calls. Unless noted, the call rests on the fitted dose curve; in most records, active means well fitted curve in the direction sought with a large enough effect in the repeat runs; inconclusive means weak or mixed curves; inactive means no such curve, though single readings can be large; an effect the other way counts as inactive or inconclusive.

The target of test [1] is Thyrotropin-releasing hormone receptor (Homo sapiens) (UniProt P34981). In words: qHTS assay to identify small molecule agonists of the thyrotropin-releasing hormone receptor (TRHR) signaling pathway (AID 1346891; calls by dose curve; further: series mostly up to about 58 µM). The method, boiled down:
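TRHR-expressing HEK293 cells were plated 18 h at 37 °C/5% CO2, loaded with calcium dye 2 h at 37 °C, then given compound in DMSO; fluorescence was read kinetically for 3 min at 1 s intervals.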
(In general: In qHTS, concentration-response curves come from the screen itself.)

A short description of test [2]: Human pregnane X receptor (PXR) small molecule agonists, qHTS cell viability counter screen (AID 1346977). Further: nearly all actives have a fitted effect of over 50% in size. Further: potency means the concentration at half of the fitted maximal effect. The method, boiled down: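 PXR-Luc HepG2 cells in medium with 5% charcoal-stripped FBS were pre-incubated 5hr, then exposed to compounds for 24hr at 37C. Viability was read in the same wells by CellTiter-Fluor fluorescence, reagent added after 23hr with a 1hr incubation.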

A short description of test [3]: Caspase-3/7 induction in CHO-K1 cells by small molecules, qHTS assay (AID 1346980). Further: nearly all actives have a fitted effect of over 15% in size. The method in brief: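 Luminescent Caspase-Glo 3/7 read (30min, room temperature) quantified apoptosis induction. Cells were wild-type CHO-K1, treated with compound for 17hr at 37 C and 5% CO2.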
The target of test [4] is Nuclear receptor subfamily 1 group I member 2 (Rattus norvegicus) (UniProt Q9R1A7). The test can be described thus: Rat pregnane X receptor (rPXR) activation by small molecules, qHTS assay (AID 1346983). Further: nearly all actives have a fitted effect of over 20% in size. Conditions: rPXR luciferase reporter cells, One-Glo luminescence, 24 h; max activation: stronger effect = higher value. The method in brief: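 Luminescent readout (One-Glo luciferase, 30 min room temperature) followed 24 hr compound treatment at 37 C of rPXR cells plated 2,000 per well and preincubated 5hr; qHTS format with compounds delivered in DMSO.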

The target in test [5] is Cytochrome P450 2D6 (Homo sapiens) (UniProt P10635). In words: Cytochrome P450 Family 2 Subfamily D Member 6 (CYP2D6) small molecule antagonists: luciferase reporter qHTS assay (AID 1671196). Further: nearly all actives have a fitted effect of over 50% in size. Further: potency means the concentration at half of the fitted maximal effect. The method, boiled down: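 Quantitative HTS of Tox21 chemicals against CYP2D6 using a luminescent proluciferin substrate. After NADPH addition, 1 h room-temperature reaction; luminescence recorded 20 min post detection reagent.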

The target in test [6] is Cytochrome P450 2C9 (Homo sapiens) (UniProt P11712). The test can be described thus: Cytochrome P450 Family 2 Subfamily C Member 9 (CYP2C9) small molecule antagonists: luciferase reporter qHTS assay (AID 1671198). Further: nearly all actives have a fitted effect of over 50% in size. Further: potency means the concentration at half of the fitted maximal effect. The method, boiled down:
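Enzyme-substrate mix preincubated with compound 10 min at room temperature; reaction started with NADPH regeneration solution, 1 h 37C. Luminescent luciferin product read after 20 min detection reagent.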
(In a reporter assay the amount or activity of a reporter protein is the signal.)

For test [7], the target named is Cytochrome P450 1A2 (Homo sapiens) (UniProt P05177). In words: Cytochrome P450 Family 1 Subfamily A Member 2 (CYP1A2) small molecule antagonists: luciferase reporter qHTS assay (AID 1671199). Further: nearly all actives have a fitted effect of over 50% in size. Further: potency means the concentration at half of the fitted maximal effect. The method, boiled down:
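Quantitative high-throughput format using the P450-Glo CYP1A2 system. Reaction initiated by NADPH regeneration solution, 1 h at room temperature, then stopped with detection reagent; luminescence measured 20 min later.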

The nature of test [8]: Caspase-3/7 induction in HepG2 cells by small molecules, qHTS assay (AID 1346978). Further: nearly all actives have a fitted effect of over 15% in size. The method in brief:
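Caspase-3/7 induction was measured by Caspase-Glo 3/7 luminescence (30 min, room temperature) after a 17 hr compound exposure of wild-type HepG2 cells seeded at 2,000 per well and pre-incubated 5 hr.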

Test [9] is described as follows: Caspase-3/7 induction in CHO-K1 cells by small molecules, qHTS cell viability counter screen (AID 1346979). Further: nearly all actives have a fitted effect of over 35% in size. Further: potency means the concentration at half of the fitted maximal effect. The method, boiled down:
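Wild-type CHO-K1 cells were seeded at 1,500 per well, rested 5hr at 37 C, then exposed to compounds in DMSO. After 16hr, CellTiter-Fluor reagent was added and fluorescence read 1hr later as the viability measure.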

Test [10] can be described thus: Caspase-3/7 induction in HepG2 cells by small molecules, qHTS cell viability counter screen (AID 1346981). Further: series mostly up to about 92 µM; nearly all actives have a fitted effect of over 30% in size. The method, boiled down:
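The parent HepG2 line is plated at 2,000 cells per well and rested 5 hr before compound pinning from DMSO stocks. Following a 16-hr treatment at 37 C, a fluorogenic live-cell substrate (CellTiter-Fluor) reports viability after 1 hr.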

Test [11] deals with Nuclear receptor subfamily 1 group I member 2 (Homo sapiens) (UniProt O75469). The test can be described thus: Human pregnane X receptor (PXR) small molecule agonists, qHTS assay (AID 1346982). Further: nearly all actives have a fitted effect of over 35% in size. Further: potency means the concentration at half of the fitted maximal effect. The method in brief:
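After plating in 5% charcoal-stripped FBS and a 5 hr rest, PXR-Luc HepG2 cells received compounds in DMSO. Following 24 hr at 37 C, ONE-Glo was added and light output read.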

Test [12] addresses Cytochrome P450 2C19 (Homo sapiens) (UniProt P33261). The test can be described thus: Cytochrome P450 Family 2 Subfamily C Member 19 (CYP2C19) small molecule antagonists: luciferase reporter qHTS assay (AID 1671197). Further: nearly all actives have a fitted effect of over 65% in size. Further: potency means the concentration at half of the fitted maximal effect. The method, boiled down:
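Light output is proportional to CYP2C19 activity: proluciferin substrate is converted to luciferin, then detected by a luciferin detection reagent that also stops the 1 h, 37C NADPH-driven reaction. Ketoconazole serves as positive control.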

Test [13] concerns the target Voltage-gated inwardly rectifying potassium channel KCNH2 (Homo sapiens) (UniProt Q12809). In words: Human Ether-a-go-go-Related Gene (hERG) channel small molecule antagonists: fluorescence cell-based qHTS assay (AID 1671200). Further: nearly all actives have a fitted effect of over 50% in size. Further: potency means the concentration at half of the fitted maximal effect. The method in brief:
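U2OS cells expressing the channel were plated at 1000 cells/well, incubated overnight at 37 C, then loaded with FluxOR II thallium-sensitive dye for 1 h at room temperature in the dark, with a further 10 min at room temperature before stimulation.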
Background: The hERG channel carries a current that helps repolarise heart muscle cells.

In test [14] the target is Cytochrome P450 3A4 (Homo sapiens) (UniProt P08684). In words: Cytochrome P450 Family 3 Subfamily A Member 4 (CYP3A4) small molecule antagonists: luciferase reporter qHTS assay (AID 1671201). The method in brief:
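P450-Glo CYP3A4 system with proluciferin substrate; compounds preincubated 10 min RT with enzyme-substrate mix, then NADPH regeneration added for 1 h RT. Detection reagent 20 min, luminescence read as relative luminescence units.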

The target of test [15] is Nuclear receptor subfamily 1 group I member 2 (Homo sapiens) (UniProt O75469). In words: CYP3A4 induction through human pregnane X receptor (PXR) by small molecules, qHTS assay (AID 1346984). Further: nearly all actives have a fitted effect of over 40% in size. The method, boiled down: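 Human PXR activation is tracked via CYP3A4 promoter-luciferase in DPX-2 (HepG2) cells. Compounds treat cells for 24hr at 37C, and luminescence is read after One-Glo.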

Test [16] has the same target. The test can be described thus: Human pregnane X receptor (PXR) activation by small molecules, qHTS assay (AID 1346985). Further: nearly all actives have a fitted effect of over 40% in size. The method, boiled down: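 DPX-2 cells (HepG2 co-transfected with a PXR response element and a CYP3A4-promoter luciferase construct) were seeded at 2,000 per well, rested 5 hr at 37C, then exposed to DMSO-dissolved compounds for 24 hr. Activation was read as luciferase luminescence.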
On the % scale 0 is the no-effect control and ±100 the full control effect.

Chain of Cytochrome P450 2D6 (Homo sapiens) (P10635 whole entry, looked up): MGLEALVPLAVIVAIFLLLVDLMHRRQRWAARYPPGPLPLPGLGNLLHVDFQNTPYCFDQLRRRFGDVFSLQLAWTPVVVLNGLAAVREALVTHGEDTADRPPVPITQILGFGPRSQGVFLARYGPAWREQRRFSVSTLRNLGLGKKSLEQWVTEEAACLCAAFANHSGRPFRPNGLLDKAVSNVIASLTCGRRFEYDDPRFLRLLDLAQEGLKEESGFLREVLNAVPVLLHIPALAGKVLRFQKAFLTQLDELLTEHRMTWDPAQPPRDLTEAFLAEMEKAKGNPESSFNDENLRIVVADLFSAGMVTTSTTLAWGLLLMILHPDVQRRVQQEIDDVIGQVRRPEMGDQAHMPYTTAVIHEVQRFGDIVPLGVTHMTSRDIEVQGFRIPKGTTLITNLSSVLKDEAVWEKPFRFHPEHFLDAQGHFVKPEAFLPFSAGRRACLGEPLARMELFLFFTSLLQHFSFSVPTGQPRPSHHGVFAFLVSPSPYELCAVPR
Chain of Thyrotropin-releasing hormone receptor (Homo sapiens) (P34981 whole entry, looked up): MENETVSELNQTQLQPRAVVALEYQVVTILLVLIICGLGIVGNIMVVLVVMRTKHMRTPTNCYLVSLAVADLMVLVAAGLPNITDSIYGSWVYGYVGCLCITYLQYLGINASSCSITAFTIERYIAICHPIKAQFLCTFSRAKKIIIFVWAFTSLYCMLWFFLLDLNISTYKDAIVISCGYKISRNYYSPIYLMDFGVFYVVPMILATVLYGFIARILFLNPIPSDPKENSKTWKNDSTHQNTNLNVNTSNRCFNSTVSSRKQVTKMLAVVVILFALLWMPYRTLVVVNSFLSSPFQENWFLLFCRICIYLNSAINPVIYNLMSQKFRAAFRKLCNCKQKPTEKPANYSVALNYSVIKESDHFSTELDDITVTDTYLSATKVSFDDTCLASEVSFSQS
Chain of Cytochrome P450 2C9 (Homo sapiens) (P11712 whole entry, looked up): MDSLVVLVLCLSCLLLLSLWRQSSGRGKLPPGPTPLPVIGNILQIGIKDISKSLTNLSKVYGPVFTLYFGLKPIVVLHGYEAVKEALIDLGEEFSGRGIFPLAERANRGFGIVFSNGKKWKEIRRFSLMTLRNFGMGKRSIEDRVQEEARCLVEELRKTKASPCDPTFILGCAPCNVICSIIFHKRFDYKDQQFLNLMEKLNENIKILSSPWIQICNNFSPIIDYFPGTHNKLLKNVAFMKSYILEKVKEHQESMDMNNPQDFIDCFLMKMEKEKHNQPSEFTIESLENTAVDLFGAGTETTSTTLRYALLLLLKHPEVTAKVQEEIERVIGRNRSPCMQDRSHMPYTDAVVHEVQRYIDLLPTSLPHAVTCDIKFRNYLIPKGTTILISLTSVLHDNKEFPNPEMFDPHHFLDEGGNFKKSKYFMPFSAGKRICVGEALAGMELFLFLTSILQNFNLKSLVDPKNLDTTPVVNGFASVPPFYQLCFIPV
Chain of Nuclear receptor subfamily 1 group I member 2 (Homo sapiens) (O75469 whole entry, looked up): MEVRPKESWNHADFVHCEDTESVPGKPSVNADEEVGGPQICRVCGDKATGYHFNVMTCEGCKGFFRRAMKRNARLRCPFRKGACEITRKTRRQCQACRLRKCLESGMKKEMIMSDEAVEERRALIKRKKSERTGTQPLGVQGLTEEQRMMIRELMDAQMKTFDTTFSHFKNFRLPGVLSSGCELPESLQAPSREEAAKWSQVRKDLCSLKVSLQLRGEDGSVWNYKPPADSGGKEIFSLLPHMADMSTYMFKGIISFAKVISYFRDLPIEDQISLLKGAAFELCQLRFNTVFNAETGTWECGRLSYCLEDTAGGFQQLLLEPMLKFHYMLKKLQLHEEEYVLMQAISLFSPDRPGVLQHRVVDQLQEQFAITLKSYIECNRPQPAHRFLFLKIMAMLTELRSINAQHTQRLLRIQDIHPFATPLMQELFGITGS
Chain of Cytochrome P450 3A4 (Homo sapiens) (P08684 whole entry, looked up): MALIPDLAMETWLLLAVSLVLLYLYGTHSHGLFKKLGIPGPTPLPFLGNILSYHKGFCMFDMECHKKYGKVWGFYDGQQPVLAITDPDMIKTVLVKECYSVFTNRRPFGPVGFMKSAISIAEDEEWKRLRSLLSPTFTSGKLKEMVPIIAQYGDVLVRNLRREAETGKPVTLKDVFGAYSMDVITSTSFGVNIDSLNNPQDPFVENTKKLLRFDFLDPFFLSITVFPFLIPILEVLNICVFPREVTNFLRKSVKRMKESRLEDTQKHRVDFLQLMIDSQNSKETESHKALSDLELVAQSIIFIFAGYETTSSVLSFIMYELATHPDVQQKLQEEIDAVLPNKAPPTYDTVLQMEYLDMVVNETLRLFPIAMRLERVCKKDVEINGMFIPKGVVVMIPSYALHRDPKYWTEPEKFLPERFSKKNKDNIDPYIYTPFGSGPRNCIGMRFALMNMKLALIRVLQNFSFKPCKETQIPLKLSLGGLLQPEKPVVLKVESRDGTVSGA
Chain of Nuclear receptor subfamily 1 group I member 2 (Rattus norvegicus) (Q9R1A7 whole entry, looked up): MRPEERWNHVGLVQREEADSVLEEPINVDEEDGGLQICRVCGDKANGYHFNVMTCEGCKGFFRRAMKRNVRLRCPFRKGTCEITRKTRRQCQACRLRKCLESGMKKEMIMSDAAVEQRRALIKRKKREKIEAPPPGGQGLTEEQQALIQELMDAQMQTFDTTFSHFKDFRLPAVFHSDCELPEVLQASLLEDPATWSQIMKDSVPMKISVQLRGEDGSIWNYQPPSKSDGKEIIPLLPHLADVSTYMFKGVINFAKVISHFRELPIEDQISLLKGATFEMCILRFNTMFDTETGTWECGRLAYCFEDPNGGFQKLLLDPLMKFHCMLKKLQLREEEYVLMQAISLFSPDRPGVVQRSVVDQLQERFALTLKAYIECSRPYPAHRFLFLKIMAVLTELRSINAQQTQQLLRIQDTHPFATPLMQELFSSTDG
Chain of Cytochrome P450 1A2 (Homo sapiens) (P05177 whole entry, looked up): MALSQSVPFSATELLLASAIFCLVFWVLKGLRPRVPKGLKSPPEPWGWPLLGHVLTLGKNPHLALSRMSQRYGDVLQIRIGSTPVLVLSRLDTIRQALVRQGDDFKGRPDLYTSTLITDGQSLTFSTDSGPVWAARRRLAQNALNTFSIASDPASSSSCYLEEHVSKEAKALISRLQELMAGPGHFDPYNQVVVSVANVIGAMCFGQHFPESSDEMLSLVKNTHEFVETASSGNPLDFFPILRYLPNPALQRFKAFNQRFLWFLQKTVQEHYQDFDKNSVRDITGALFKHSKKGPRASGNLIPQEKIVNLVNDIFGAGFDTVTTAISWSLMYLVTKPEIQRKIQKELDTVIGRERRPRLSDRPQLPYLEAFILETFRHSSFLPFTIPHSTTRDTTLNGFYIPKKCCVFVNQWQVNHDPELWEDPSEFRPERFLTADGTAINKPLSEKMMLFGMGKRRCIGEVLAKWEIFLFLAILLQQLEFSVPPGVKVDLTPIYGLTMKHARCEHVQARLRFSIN
Chain of Cytochrome P450 2C19 (Homo sapiens) (P33261 whole entry, looked up): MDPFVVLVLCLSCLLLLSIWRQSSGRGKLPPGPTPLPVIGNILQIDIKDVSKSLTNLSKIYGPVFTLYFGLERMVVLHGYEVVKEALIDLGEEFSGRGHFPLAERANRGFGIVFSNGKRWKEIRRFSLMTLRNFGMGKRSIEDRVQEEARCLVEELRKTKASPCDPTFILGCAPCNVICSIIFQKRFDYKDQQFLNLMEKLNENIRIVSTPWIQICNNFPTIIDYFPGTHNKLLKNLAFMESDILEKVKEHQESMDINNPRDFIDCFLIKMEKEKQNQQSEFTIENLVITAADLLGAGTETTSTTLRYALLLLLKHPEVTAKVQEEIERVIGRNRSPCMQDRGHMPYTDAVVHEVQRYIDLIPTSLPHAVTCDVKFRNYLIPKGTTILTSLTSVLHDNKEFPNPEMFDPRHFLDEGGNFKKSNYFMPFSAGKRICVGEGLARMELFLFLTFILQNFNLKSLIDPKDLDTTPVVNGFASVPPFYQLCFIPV
Chain of Voltage-gated inwardly rectifying potassium channel KCNH2 (Homo sapiens) (Q12809 whole entry, looked up): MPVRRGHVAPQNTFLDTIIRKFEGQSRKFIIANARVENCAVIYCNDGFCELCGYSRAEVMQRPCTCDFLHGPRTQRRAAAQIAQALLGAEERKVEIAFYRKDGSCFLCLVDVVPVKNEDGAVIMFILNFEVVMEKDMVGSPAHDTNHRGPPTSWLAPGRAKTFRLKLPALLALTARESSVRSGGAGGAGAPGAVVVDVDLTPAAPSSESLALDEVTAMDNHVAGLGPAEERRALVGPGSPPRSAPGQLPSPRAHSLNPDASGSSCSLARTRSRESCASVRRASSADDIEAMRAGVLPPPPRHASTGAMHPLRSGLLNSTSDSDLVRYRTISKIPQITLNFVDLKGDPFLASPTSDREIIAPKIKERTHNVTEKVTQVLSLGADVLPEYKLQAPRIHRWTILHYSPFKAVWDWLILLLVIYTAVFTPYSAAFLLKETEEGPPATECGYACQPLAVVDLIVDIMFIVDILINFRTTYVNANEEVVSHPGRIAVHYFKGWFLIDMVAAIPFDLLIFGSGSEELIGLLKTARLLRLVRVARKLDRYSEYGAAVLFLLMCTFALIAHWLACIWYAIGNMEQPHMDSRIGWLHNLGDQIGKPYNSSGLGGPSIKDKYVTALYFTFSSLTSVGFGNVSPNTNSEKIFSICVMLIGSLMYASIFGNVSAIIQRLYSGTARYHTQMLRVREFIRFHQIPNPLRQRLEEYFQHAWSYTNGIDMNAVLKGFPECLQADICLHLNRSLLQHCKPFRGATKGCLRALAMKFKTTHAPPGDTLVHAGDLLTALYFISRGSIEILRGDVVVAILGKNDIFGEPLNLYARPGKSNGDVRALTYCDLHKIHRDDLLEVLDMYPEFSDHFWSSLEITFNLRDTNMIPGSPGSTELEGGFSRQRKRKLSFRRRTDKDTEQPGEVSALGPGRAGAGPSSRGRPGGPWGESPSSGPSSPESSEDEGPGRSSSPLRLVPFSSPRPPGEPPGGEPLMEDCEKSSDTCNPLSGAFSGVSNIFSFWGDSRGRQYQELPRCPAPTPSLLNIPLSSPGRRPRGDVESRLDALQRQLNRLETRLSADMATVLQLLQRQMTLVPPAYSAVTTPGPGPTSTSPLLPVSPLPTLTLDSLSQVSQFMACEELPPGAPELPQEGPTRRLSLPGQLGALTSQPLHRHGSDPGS

Consider `CN(C)CC/C=C1\c2ccccc2Sc2ccc(Cl)cc21`, for which the molecule was classed as inactive in test [1] and in test [3]. In addition, the values for the Potency in [2], in test [5] and in test [7] were 29.8 µM (active), 2.75 µM (active) and 7.23 µM (active), respectively. The max activation in test [4] is 3.57%. Besides, in test [6], the Potency entry was “inactive”.

Turning to `O=C1c2ccccc2C(=O)c2c(O)ccc(O)c21`, the molecule was classed as inactive in [1] and in test [3]. The Potency result in test [8], in test [9], in test [10], in [5], in test [12] and in test [6] was “inactive” throughout. Moreover, the Potency entry in test [13] and in [14] was “inactive” in each case. The figures for the Potency in [11] and in [7] were 4.86 µM (active) and 3.17 µM (active), respectively.

As for `CC(=O)N[C@@H](Cc1ccc(O)cc1)C(=O)O`, the Potency result in [2], in [8], in test [9], in [10], in [11] and in test [15] was “inactive” throughout. Also, the Potency entry in test [16], in [5], in test [12], in test [6], in [7] and in test [13] was “inactive” in each case. The Potency entry in test [14] was “inactive”. Also, in test [3], the result was inactive. For the same molecule, in test [4], the max activation is -1.6%.

Regarding `O=C(O)CNC(=O)c1ccccc1I`, the Potency entry in test [2], in test [8], in [9], in [10], in test [11] and in [15] was “inactive” in each case. For the same molecule, the Potency entry in test [16], in [5], in test [6], in test [13] and in test [14] was “inactive” throughout. In addition, the outcome in test [3] was inactive. The max activation in test [4] is 0.066%.

`O=[N+]([O-])C1(Br)COCOC1`: the outcome in test [1] and in [3] was inactive. In addition, the Potency result in test [8], in test [10] and in test [5] was “inactive” throughout. Besides, the Potency is 54.5 µM (active) in test [9], 15.9 µM (active) in test [12], 7.1 µM (active) in [6] and 15.9 µM (active) in test [7].

Take `CCN(CC)CCOC(=O)C(c1ccccc1)c1ccccc1`: the call in test [1] and in test [3] was inactive. Also, the Potency result in test [8], in test [9], in [10], in test [11], in test [15] and in test [16] was “inactive” in each case. Moreover, the Potency result in [14] is “inactive”. In addition, the max activation in test [4] was 0.131%. For the same molecule, the Potency in test [5] was 2.75 µM (active); in test [12], 21.9 µM (active); in [7] it was 15.5 µM (active); in test [13], 2.68 µM (active).

Consider `CC(C)C1CCC(C(=O)N[C@H](Cc2ccccc2)C(=O)O)CC1` (some centres undefined), for which the Potency entry in test [2], in [8], in test [9], in test [10], in [11] and in test [16] was “inactive” each time. Further, the Potency entry in [5], in [7], in test [13] and in test [14] was “inactive” each time. Besides, in test [3], the call was inactive. The max activation in [4] was -2.46%. Also, the Potency in test [6] is 11 µM (active).

Turning to `O=C1[C@@H]2[C@H]3CC[C@H](C3)[C@@H]2C(=O)N1CCCCN1CCN(c2ncccn2)CC1`, the Potency entry in [2], in test [8], in test [9], in [10], in [11] and in test [12] was “inactive” each time. The Potency result in [6], in test [7] and in [13] was “inactive” in each case. In test [3], the molecule was classed as inactive. For the same molecule, in test [5], the Potency was 12.3 µM (active).
